The supplement of paper PMC10849652
About 7,900 targets were measured; listed, in parts, are those with a hit and a random draw of the rest. About 0.6% of all pairs of compound and target were hits. Values without a mark were called inactive.

Columns and labels:
Assay in all cases: log2 fold change, soluble protein after heating vs DMSO (PISA); higher = thermal stabilisation; K562 cells, 10 uM, 30 min; active = over 0.2 and 3.5 SD of the protein, either way, in both replicates (recomputed)
YAE1 = YAE1 (UniProt Q9NRH1)
Chain of YAE1 (Q9NRH1 whole entry, looked up): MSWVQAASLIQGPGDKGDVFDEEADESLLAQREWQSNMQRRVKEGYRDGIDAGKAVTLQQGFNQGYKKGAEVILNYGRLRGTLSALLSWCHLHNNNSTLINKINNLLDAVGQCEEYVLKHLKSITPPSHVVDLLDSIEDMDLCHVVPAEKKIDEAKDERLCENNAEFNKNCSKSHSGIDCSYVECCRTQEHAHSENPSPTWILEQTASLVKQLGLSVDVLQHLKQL
Summary of the method: (§1)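 K562 cells at 2×10^6 cells/mL were exposed to 10 μM compound for 30 min, then aliquots were heated for 3 min across 48°C-58°C, pooled, and extracted in PBS containing 0.5% NP-40 at 4°C. The supernatant after 21,000xg for 90 min was taken as soluble protein and measured by TMTpro 16plex LC-MS/MS with channel sums equalised. Thermal stability is reported relative to control samples, with values from duplicates. Fold changes are given on a log2 scale.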

YBX1 = YBX1 (UniProt P67809)
Chain of YBX1 (P67809 whole entry, looked up): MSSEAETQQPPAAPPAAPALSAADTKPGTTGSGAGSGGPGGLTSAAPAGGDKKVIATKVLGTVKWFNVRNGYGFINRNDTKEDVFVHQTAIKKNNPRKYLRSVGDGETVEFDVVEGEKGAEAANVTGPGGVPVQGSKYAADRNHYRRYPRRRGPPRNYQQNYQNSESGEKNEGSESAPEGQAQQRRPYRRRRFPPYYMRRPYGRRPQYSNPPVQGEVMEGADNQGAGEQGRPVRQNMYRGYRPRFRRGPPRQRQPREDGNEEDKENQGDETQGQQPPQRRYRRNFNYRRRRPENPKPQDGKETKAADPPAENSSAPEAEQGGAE
Summary of the method: as §1

YIPF4 = YIPF4 (UniProt Q9BSR8)
Chain of YIPF4 (Q9BSR8 whole entry, looked up): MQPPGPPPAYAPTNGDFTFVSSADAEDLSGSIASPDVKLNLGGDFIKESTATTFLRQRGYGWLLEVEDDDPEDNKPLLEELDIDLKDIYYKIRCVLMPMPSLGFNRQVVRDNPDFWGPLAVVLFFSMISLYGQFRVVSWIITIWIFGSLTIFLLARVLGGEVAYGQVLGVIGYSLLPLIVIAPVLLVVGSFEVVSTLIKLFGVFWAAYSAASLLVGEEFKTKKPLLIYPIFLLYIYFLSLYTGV
Summary of the method: as §1

YIPF5 isoform 3 = YIPF5 isoform 3 (UniProt Q969M3)
Chain of YIPF5 isoform 3 (Q969M3 whole entry, looked up, canonical isoform): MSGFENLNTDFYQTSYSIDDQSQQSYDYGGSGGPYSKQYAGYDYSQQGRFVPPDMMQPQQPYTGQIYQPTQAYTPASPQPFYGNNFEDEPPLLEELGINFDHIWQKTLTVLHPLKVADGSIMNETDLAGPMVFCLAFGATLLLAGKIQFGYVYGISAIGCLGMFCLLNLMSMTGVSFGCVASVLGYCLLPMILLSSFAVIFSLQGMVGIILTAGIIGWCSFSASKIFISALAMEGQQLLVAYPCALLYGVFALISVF
Summary of the method: as §1

YIPF6 = YIPF6 (UniProt Q96EC8)
Chain of YIPF6 (Q96EC8 whole entry, looked up): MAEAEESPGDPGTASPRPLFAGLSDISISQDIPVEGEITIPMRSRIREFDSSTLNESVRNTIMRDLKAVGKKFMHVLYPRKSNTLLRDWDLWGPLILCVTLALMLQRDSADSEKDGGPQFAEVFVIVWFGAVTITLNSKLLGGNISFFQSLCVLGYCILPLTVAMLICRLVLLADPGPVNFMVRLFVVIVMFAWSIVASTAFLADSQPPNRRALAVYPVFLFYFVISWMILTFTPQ
Summary of the method: as §1

YLPM1 = YLPM1 (UniProt P49750)
Summary of the method: as §1

YOD1 = YOD1 (UniProt Q5VVQ6)
Chain of YOD1 (Q5VVQ6 whole entry, looked up): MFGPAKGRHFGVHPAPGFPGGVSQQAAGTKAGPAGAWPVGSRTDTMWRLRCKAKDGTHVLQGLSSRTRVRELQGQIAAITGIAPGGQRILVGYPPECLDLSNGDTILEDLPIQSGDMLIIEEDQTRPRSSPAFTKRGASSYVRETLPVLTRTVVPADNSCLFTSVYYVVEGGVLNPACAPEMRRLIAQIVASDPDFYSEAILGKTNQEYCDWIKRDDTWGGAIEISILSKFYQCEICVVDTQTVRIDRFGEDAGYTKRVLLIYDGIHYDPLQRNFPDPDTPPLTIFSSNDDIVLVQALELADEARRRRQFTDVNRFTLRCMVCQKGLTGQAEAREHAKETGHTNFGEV
Summary of the method: as §1

YPEL5 = YPEL5 (UniProt P62699)
Chain of YPEL5 (P62699 whole entry, looked up): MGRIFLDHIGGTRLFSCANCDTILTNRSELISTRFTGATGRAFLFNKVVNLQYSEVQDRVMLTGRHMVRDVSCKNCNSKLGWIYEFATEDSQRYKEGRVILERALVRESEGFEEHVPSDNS
Summary of the method: as §1

YWHAB = YWHAB (UniProt P31946)
Chain of YWHAB (P31946 whole entry, looked up): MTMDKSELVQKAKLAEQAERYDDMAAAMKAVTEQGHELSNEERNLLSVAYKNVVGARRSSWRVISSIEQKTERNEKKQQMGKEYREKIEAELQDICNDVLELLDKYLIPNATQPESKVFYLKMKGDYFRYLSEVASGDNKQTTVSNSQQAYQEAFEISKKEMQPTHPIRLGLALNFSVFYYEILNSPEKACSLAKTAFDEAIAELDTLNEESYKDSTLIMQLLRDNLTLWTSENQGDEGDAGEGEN
Summary of the method: as §1

YWHAQ = YWHAQ (UniProt P27348)
Summary of the method: as §1

YWHAZ [1] = target: YWHAZ (UniProt P63104)
Chain of YWHAZ (UniProt P63104) (P63104 whole entry, looked up): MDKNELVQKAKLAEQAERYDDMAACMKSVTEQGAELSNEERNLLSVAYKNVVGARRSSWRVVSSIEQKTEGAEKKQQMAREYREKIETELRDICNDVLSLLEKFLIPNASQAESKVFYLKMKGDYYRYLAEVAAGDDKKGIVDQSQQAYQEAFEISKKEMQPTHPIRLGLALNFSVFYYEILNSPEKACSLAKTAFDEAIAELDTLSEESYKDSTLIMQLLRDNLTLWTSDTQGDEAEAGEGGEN
Summary of the method: as §1

YY1 = YY1 (UniProt P25490)
Chain of YY1 (P25490 whole entry, looked up): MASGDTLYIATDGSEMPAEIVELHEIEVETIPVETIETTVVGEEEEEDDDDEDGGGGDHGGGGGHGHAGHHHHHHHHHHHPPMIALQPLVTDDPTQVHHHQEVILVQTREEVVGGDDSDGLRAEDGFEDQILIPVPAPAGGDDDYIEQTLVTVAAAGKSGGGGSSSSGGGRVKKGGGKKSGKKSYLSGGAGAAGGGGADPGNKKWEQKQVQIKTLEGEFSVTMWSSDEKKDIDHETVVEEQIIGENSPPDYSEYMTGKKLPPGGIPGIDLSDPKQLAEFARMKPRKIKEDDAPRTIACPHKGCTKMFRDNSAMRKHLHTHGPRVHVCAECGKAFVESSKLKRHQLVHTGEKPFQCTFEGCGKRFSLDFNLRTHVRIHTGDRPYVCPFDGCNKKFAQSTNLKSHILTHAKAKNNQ
Summary of the method: as §1

ZADH2 = ZADH2 (UniProt Q8N4Q0)
Chain of ZADH2 (Q8N4Q0 whole entry, looked up): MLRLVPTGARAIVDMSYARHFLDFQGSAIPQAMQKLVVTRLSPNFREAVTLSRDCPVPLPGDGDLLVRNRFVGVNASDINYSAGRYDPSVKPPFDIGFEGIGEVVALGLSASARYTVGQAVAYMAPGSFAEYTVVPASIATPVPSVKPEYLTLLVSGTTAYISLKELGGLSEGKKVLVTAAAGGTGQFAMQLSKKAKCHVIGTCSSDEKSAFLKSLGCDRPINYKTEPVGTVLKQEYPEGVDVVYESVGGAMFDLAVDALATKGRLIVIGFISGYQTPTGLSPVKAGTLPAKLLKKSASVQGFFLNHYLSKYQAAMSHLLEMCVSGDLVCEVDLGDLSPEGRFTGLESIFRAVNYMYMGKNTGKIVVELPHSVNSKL
Summary of the method: as §1

ZBTB17 isoform 2 = ZBTB17 isoform 2 (UniProt Q13105)
Chain of ZBTB17 isoform 2 (Q13105 whole entry, looked up, canonical isoform): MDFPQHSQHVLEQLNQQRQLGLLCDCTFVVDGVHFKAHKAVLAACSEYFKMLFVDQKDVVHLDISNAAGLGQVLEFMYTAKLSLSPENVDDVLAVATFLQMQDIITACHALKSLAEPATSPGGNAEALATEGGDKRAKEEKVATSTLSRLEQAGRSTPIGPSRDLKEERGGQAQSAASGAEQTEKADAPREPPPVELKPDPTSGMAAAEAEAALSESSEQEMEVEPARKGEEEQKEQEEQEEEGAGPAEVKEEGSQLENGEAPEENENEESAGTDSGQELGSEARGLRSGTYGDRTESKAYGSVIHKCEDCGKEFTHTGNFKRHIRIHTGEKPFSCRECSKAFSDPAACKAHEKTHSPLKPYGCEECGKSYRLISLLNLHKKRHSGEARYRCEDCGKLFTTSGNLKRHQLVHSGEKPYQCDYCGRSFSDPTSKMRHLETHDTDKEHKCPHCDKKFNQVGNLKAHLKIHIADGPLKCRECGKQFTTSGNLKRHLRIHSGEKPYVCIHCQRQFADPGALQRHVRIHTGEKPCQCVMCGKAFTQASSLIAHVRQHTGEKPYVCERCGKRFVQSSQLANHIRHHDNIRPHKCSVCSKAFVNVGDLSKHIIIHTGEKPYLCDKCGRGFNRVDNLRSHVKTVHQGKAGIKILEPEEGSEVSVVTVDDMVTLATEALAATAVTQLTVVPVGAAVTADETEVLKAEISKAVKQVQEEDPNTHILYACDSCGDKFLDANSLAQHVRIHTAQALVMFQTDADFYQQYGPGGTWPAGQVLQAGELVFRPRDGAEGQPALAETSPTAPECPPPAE
Summary of the method: as §1

ZBTB21 = ZBTB21 (UniProt Q9ULJ3)
Summary of the method: as §1

ZBTB43 = ZBTB43 (UniProt O43298)
Chain of ZBTB43 (O43298 whole entry, looked up): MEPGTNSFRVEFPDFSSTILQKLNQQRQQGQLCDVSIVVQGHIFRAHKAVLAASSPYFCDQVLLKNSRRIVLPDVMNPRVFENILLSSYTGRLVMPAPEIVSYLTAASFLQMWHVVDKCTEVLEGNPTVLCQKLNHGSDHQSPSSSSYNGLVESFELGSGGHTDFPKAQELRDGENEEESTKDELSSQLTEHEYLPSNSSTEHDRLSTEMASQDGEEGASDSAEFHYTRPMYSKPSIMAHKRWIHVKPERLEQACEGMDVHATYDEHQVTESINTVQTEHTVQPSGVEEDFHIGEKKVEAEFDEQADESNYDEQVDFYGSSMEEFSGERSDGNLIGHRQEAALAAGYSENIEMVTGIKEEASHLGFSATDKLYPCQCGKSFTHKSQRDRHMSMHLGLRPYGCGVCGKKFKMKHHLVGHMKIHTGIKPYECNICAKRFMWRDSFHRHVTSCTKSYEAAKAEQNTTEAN
Summary of the method: as §1

ZC3H18 = ZC3H18 (UniProt Q86VM9)
Summary of the method: as §1

YES1 = YES1 (UniProt P07947)
Chain of YES1 (P07947 whole entry, looked up): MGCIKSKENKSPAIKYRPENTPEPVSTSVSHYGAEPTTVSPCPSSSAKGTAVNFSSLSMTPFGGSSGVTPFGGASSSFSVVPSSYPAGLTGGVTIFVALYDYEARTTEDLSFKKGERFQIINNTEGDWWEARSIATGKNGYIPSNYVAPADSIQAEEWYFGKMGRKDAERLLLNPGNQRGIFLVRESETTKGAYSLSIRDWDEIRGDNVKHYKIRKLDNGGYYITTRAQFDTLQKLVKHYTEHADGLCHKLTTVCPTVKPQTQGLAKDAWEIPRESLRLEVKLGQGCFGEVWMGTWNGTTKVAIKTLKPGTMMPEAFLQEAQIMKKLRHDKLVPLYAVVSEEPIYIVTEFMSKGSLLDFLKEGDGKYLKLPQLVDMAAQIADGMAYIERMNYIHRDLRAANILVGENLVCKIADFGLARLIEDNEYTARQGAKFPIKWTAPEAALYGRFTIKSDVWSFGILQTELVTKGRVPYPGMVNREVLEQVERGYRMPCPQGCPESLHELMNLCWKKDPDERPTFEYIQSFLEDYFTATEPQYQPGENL
Summary of the method: as §1

YWHAZ [2] = target: YWHAZ (UniProt E7ESK7)
Summary of the method: as §1

Row | SMILES | log2 fold change (YAE1) | log2 fold change (YBX1) | log2 fold change (YIPF4) | log2 fold change (YIPF5 isoform 3) | log2 fold change (YIPF6) | log2 fold change (YLPM1) | log2 fold change (YOD1) | log2 fold change (YPEL5) | log2 fold change (YWHAB) | log2 fold change (YWHAQ) | log2 fold change (YWHAZ [1]) | log2 fold change (YY1) | log2 fold change (ZADH2) | log2 fold change (ZBTB17 isoform 2) | log2 fold change (ZBTB21) | log2 fold change (ZBTB43) | log2 fold change (ZC3H18) | log2 fold change (YES1) | log2 fold change (YWHAZ [2])
1 | Cc1ccc(NC(=O)c2cccc(C(C)(C)C#N)c2)cc1Nc1ccc2ncn(C)c(=O)c2c1 | 0.056 | 0.041 | 0.013 | 0.042 | -0.131 | -0.095 | 0.067 | -0.131 | 0.016 | 0.184 | 0.025 | 0.035 | 0.453 (active) | 0.018 | -0.03 | 0.004 | 0 | – | –
2 | CS(=O)(=O)N1CCN(Cc2cc3nc(-c4cccc5[nH]ncc45)nc(N4CCOCC4)c3s2)CC1 [pictilisib] | 0.021 | 0.033 | 0.15 | 0.027 | 0.107 | 0.065 | -0.001 | 0.172 | 0.002 | -0.142 | -0.037 | -0.021 | 0.14 | – | -0.035 | 0.027 | -0.019 | 0.093 | –
3 | O=C(Nc1cccc(Nc2ncc(Br)c(NCCc3cnc[nH]3)n2)c1)N1CCCC1 | -0.084 | 0.103 | -0.033 | 0.033 | -0.013 | -0.083 | -0.012 | – | 0.006 | -0.089 | 0.011 | -0.065 | 0.001 | -0.014 | 0.107 | -0.052 | -0.126 | -0.139 | -0.031
4 | Nc1ccccc1NC(=O)c1ccc(CNC(=O)OCc2cccnc2)cc1 [entinostat] | 0.011 | -0.073 | -0.04 | -0.05 | 0.228 | -0.064 | -0.143 | -0.187 | -0.042 | 0.116 | 0.032 | 0.053 | -0.04 | -0.14 | -0.074 | -0.091 | 0.021 | – | –
5 | COc1cc2ncnc(Nc3ccc(F)c(Cl)c3)c2cc1OCCCN1CCOCC1 [gefitinib] | -0.016 | -0.096 | 0.038 | 0.024 | 0.005 | 0.002 | 0.006 | -0.239 | -0.001 | 0.007 | 0.005 | -0.076 | -0.029 | – | -0.125 | 0.025 | -0.033 | -0.045 | –
6 | NC1(Cc2ccc(Cl)cc2)CCN(c2ncnc3[nH]ccc23)CC1 | -0.022 | -0.159 | -0.016 | 0.126 | -0.015 | 0.102 | -0.037 | – | 0.028 | 0.029 | 0.059 | 0.066 | 0.008 | -0.199 | 0.024 | -0.053 | -0.124 | -0.059 | 0.07
7 | COC(=O)[C@H](CCSC)NC(=O)c1ccc(NC[C@@H](N)CS)cc1-c1ccccc1 | 0.059 | 0.113 | 0.088 | 0.046 | 0.041 | -0.014 | -0.016 | -0.23 | 0.016 | 0.019 | -0.002 | 0.014 | 0.052 | – | -0.022 | 0.018 | 0.045 | -0.006 | –
8 | Cc1nc(Nc2n[nH]c3c2CN(C(=O)N[C@H](CN(C)C)c2ccccc2)C3(C)C)c2sccc2n1 | 0.104 | 0.149 | 0.004 | 0.016 | -0.042 | -0.075 | -0.089 | -0.118 | -0.002 | -0.033 | -0.015 | -0.304 (active) | -0.127 | – | -0.093 | 0.043 | -0.145 | -0.746 (active) | –
9 | Cc1cc(Nc2cc(CN3CCOCC3)c3nc(C)c(Cc4ccc(Cl)cc4F)n3n2)n[nH]1 [gandotinib] | 0.007 | 0.334 | -0.086 | -0.1 | -0.019 | -0.117 | -0.149 | -0.095 | -0.25 (active) | -0.071 | 0.084 | -0.012 | 0.128 | – | 0.074 | 0.043 | 0.017 | -0.447 | –
10 | Cc1ccc2c(=O)c3ccccc3n(CCCN)c2c1C | 0.022 | -0.637 (active) | 0.215 | -0.006 | 0.145 | 0.023 | 0.063 | – | -0.072 | -0.055 | -0.009 | -0.433 (active) | 0.038 | 1.05 (active) | -0.183 | -1.06 (active) | -0.612 (active) | 0.043 | 0.029
11 | CCn1cc(-c2ccnc3[nH]c(-c4cccc(CN(C)C)c4)cc23)c(-c2ccc(NC(=O)N(C)C)cc2)n1 | -0.015 | 0.249 | 0.037 | 0.06 | 0.103 | -0.012 | -0.101 | -0.072 | 0.014 | 0.143 | -0.042 | 0.002 | 0.13 | – | -0.073 | 0.028 | 0.068 | -0.241 | –
12 | CNC(=O)c1ccc(Nc2ncc(C(F)(F)F)c(NCc3nccnc3N(C)S(C)(=O)=O)n2)cc1 [defactinib] | 0.026 | 0.301 | -0.016 | -0.019 | -0.041 | -0.019 | -0.103 | -0.073 | -0.022 | 0 | 0 | -0.299 (active) | 0.025 | – | -0.033 | 0.063 | -0.234 | -0.199 | –
13 | Cc1cc(Nc2cc(N3CCN(C)CC3)nc(Sc3ccc(NC(=O)C4CC4)cc3)n2)n[nH]1 [tozasertib] | 0.033 | -0.041 | 0.079 | -0.089 | -0.066 | -0.051 | 0.043 | – | 0.019 | 0.046 | 0.045 | 0.099 | 0.014 | 0.299 | -0.219 | 0.063 | 0.061 | -0.45 | 0.176
14 | CN1CCC(CNc2ccc3ncc(-c4cccc(OC(F)(F)F)c4)n3n2)CC1 | 0.057 | 0.348 | 0.101 | -0.288 | 0.155 | -0.113 | -0.305 (active) | -0.094 | -0.042 | 0.585 | 0.035 | -0.21 | 0.023 | – | -0.149 | 0.032 | -0.044 | -0.326 | –
15 | NCC(=O)Nc1ccc(-n2nc(C(F)(F)F)cc2-c2ccc3c(ccc4ccccc43)c2)cc1 | -0.011 | 0.055 | -0.004 | 0.021 | 0.071 | -0.069 | -0.015 | 0.129 | -0.007 | 0.457 | 0.084 | -0.009 | 0.017 | – | -0.042 | 0 | -0.012 | 0.001 | –
16 | NC(=O)c1ccc2nc(-c3ccc(Oc4ccc(Cl)cc4)cc3)[nH]c2c1 | 0 | -0.033 | -0.039 | 0.012 | 0.005 | 0.033 | 0.019 | -0.021 | -0.012 | -0.021 | 0.011 | 0.03 | 0.052 | 0.03 | 0.053 | 0.037 | 0.045 | 0.049 | –
